Legend:
Test in all cases: relative induction of RFP reporter vs primary effector (background-corrected); higher = stronger activation of the biosensor
Conditions in all cases: inducer concentration 5 mM; 6 h; Cupriavidus necator H16; minimal medium + 0.4% gluconate
[1] = test system: AcoR/P_H16_RS19445 acetoin biosensor (pEH052)
Procedure: (§1)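 C. necator H16 strains, each carrying one of 21 transcription factor/inducible promoter–mRFP biosensor plasmids, were grown in minimal medium in 96-well plates (robotic platform). Each was exposed to 46 structurally or metabolically related compounds at 5 mM at 30 °C. OD-normalised RFP fluorescence was read 6 h later and expressed as relative induction (%) = 100 × (FL compound − FL uninduced)/(FL primary inducer − FL uninduced); mean of n=4.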

[2] = test system: AraC/P_araBAD L-arabinose biosensor (pEH176)
Procedure: as §1

[3] = test system: BenM/P_H16_RS09790 benzoate biosensor (pEH148)
Procedure: as §1

[4] = test system: FdsR/P_H16_RS03165 formate biosensor (pEH134)
Procedure: as §1

[5] = test system: GabR/P_H16_RS23655 GABA biosensor (pEH256)
Procedure: as §1

[6] = test system: HpdR/P_H16_RS18295 3-hydroxypropanoate biosensor (pEH010)
Procedure: as §1

[7] = test system: KynR/P_H16_RS14030 L-kynurenine biosensor (pEH136)
Procedure: as §1

[8] = test system: NahR/P_H16_RS08125 salicylate biosensor (pEH042)
Procedure: as §1

[9] = test system: OapR/P_H16_RS01330 beta-alanine biosensor (pEH147)
Procedure: as §1

[10] = test system: PcaQ/P_H16_RS30145 3,4-dihydroxybenzoate biosensor (pEH161)
Procedure: as §1

[11] = test system: PhgR/P_H16_RS05530 phenylglyoxylate biosensor (pEH155)
Procedure: as §1

[12] = test system: PhhR/P_H16_RS18365 L-phenylalanine biosensor (pEH137)
Procedure: as §1

[13] = test system: SauR/P_H16_RS13695 sulfonatoacetate biosensor (pEH157)
Procedure: as §1

[14] = test system: TtdR/P_H16_RS10665 tartrate biosensor (pEH083)
Procedure: as §1

[15] = test system: XdhR/P_H16_RS05055 xanthine biosensor (pEH154)
Procedure: as §1

[16] = test system: heterologous inducible system pEH002 (rhamnose/acrylate/cumate/itaconate set)
Procedure: as §1

[17] = test system: heterologous inducible system pEH020 (rhamnose/acrylate/cumate/itaconate set)
Procedure: as §1

[18] = test system: heterologous inducible system pEH040 (rhamnose/acrylate/cumate/itaconate set)
Procedure: as §1

[19] = test system: heterologous inducible system pEH086 (rhamnose/acrylate/cumate/itaconate set)
Procedure: as §1

[20] = test system: BadR/P_H16_RS27200 cyclohexanecarboxylate biosensor (pEH159)
Procedure: as §1
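Further: RFP excited at 585 nm with emission read at 620 nm, culture medium blanks subtracted from fluorescence and absorbance prior to normalisation.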

SMILES | relative induction of RFP reporter [1] | relative induction of RFP reporter [2] | relative induction of RFP reporter [3] | relative induction of RFP reporter [4] | relative induction of RFP reporter [5] | relative induction of RFP reporter [6] | relative induction of RFP reporter [7] | relative induction of RFP reporter [8] | relative induction of RFP reporter [9] | relative induction of RFP reporter [10] | relative induction of RFP reporter [11] | relative induction of RFP reporter [12] | relative induction of RFP reporter [13] | relative induction of RFP reporter [14] | relative induction of RFP reporter [15] | relative induction of RFP reporter [16] | relative induction of RFP reporter [17] | relative induction of RFP reporter [18] | relative induction of RFP reporter [19] | relative induction of RFP reporter [20]
Oc1cccc(O)c1 [resorcinol] | 1.11% | -0.0083% | 0.0215% | 3.2% | -1.35% | -0.13% | -0.206% | 0.04% | -1.51% | -0.109% | 0.115% | 0.365% | 0.0138% | 1.74% | -0.161% | -0.00943% | -0.947% | 0.407% | -0.0428% | 
O=C(O)C1=CCCCC1 [cyclohexene-1-carboxylate] | 2.55% | -0.0101% | 156% | -3.7% | -1.27% | -0.493% | 0.423% | -0.00892% | 1.03% | -0.0381% | -0.121% | -0.244% | 0.0222% | 0.391% | 0.161% | 0.0231% | 0.24% | 1.34% | 0.551% | 
O=C(O)c1c(O)cccc1O [2,6-dihydroxybenzoate] | 2.22% | 0.019% | 0.0383% | -4.96% | 1.87% | 0.277% | 0.406% | 8.29% | 0.369% | 0.0449% | -0.403% | 0.0318% | 0.0103% | -0.411% | 0.89% | 0.00673% | 2.01% | 0.428% | 0.26% | 
O=c1[nH]cnc2nc[nH]c12 [hypoxanthine] | -1.99% | 0.0138% | -0.0181% | -4.61% | -0.0294% | 0.126% | -0.263% | 0.0182% | 1.08% | -0.186% | 0.109% | -0.204% | 0.0689% | 0.797% | 166% | 0.00894% | -1.8% | -0.718% | 0.0665% | 
NCC(O)C(=O)O (centres undefined) [3-amino-2-hydroxypropanoate] | -0.589% | 0.017% | -0.00343% | -6.17% | -1.08% | -0.132% | -0.0139% | 0.0227% | 33.2% | -0.0272% | -0.304% | -0.491% | 0.0914% | 0.315% | -0.317% | 0.0153% | -1.25% | 0.821% | 0.238% | 
Cn1cnc2c1c(=O)[nH]c(=O)n2C [theobromine] | 0.603% | 0.0327% | 0.0104% | 3.33% | -2.07% | 0.0941% | 1.51% | 0.0192% | 0.977% | -0.0479% | 0.316% | 1.05% | -0.00533% | 0.646% | 0.45% | 0.0324% | -0.957% | 0.453% | 0.597% | 
O=C(O)c1ccc(O)cc1 [4-hydroxybenzoate] | 0.234% | -0.0125% | -0.00462% | 1.94% | -0.622% | 0.357% | -0.184% | 0.159% | -0.798% | 212% | -0.153% | -0.483% | -0.0101% | 0.895% | -0.191% | 0.0183% | -0.27% | -0.0264% | 0.318% | 0.236%

Reference: the supplement of paper PMC7057948, “A genome-wide approach for identification and characterisation of metabolite-inducible systems” (Nature Communications, 2020)
